Experimental data published in PubChem BioAssay (NCATS).
Several values for one entry are separate records, joined by “and”; a condition that tells them apart may be missing. Equal entries are not always repeated. Results filed as inconclusive are left out. Some compounds were tested as several samples or in several runs, with calls that do not always agree. Activity calls are given as the source filed them. Unless noted, calls come from the whole dose curve; as a rule, active = well fitted curve in the direction sought with a large enough effect; inconclusive = small, poorly fitted or top-dose-only effect, or another doubt; inactive = no such curve, though single readings can be large; an effect the other way counts as inactive or inconclusive.

What was measured:
[1] = Cellular Toxicity (caspase-3) Hek293 (AID 664);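 note: cells exposed to compound for 16 h at 37 °C before readout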
How it was run: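 qHTS, HEK293 (human embryonic kidney), 16 h cpd exposure in complete medium. Caspase-3/7 activation = luminescence increase; normalized to DMSO/100 uM tamoxifen; Hill-fit AC50.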

[2] = MultiTox-Fluor Cytotoxicity Assay - LYMP1-001 - Live Cells (AID 947);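 note: 0% = DMSO only and full inhibition = tetraoctylammonium bromide control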
[3] = qHTS assay for small molecule antagonists of peroxisome proliferator-activated receptor delta signaling (AID 588535); settings: HEK293T PPARd-UAS-bla, beta-lactamase FRET ratio, 18 h; 460 nm channel;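 note: cells co-treated with a PPAR-delta agonist as stimulator during compound exposure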
How it was run: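 Fluorescence from CCF4-loaded GeneBLAzer PPAR-delta-UAS-bla HEK293T cells (2 hrs RT loading) quantified reporter inhibition after an 18 hr, 37 C compound exposure across a titration.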

[4] = biological target: Peroxisome proliferator-activated receptor gamma (Homo sapiens) (UniProt P37231); assay: qHTS assay for small molecule antagonists of peroxisome proliferator-activated receptor gamma signaling (AID 588537; active = well fitted inhibition curve with a large enough effect in the signal ratio, with a control signal flat, not every such curve was filed as active; the % refers to the signal ratio;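 note: reporter cells co-stimulated with 50 nM rosiglitazone agonist during compound treatment; % of control where 0% means no effect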)
How it was run: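 Fluorescence at 460 and 530 nm (405 nm excitation) reported beta-lactamase cleavage of CCF4 after 2 h room-temperature loading. HEK293 reporter cells in 1% charcoal/dextran-treated FBS had received compound and rosiglitazone for 16 h.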

[5] = biological target: Vitamin D3 receptor (Homo sapiens) (UniProt P11473); assay: qHTS assay for small molecule antagonists of vitamin D receptor signaling (AID 588541; calls by dose curve;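 note: receptor activated by calcitriol during compound treatment; % is set by controls: 0 for no effect and ±100 for the full control effect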)
How it was run: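 VDR-UAS-bla HEK293T cells in 2% charcoal-stripped FBS were stimulated with 1-alpha,25-dihydroxyvitamin D3 (3 nM final) plus compound for 16 h at 37 C. The beta-lactamase CCF4 readout was normalized to 50 nM agonist and DMSO, and Hill fits gave IC50.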

[6] = biological target: Vitamin D3 receptor (Homo sapiens) (UniProt P11473); assay: qHTS assay for small molecule agonists of vitamin D receptor signaling (AID 588543; calls by dose curve;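 note: 0% = DMSO basal and 100% = reference agonist control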)
How it was run: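 GeneBLAzer VDR-UAS-bla HEK293T cells in 2% charcoal-stripped FBS medium were dosed with compound titrations for 16 h at 37 °C; CCF4 β-lactamase readout (405 nm ex, 460/530 nm em). EC50 and efficacy from Hill fits, normalized to 50 nM calcitriol (100%) and DMSO (0%).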

[7] = qHTS assay for small molecule agonists of the antioxidant response element (ARE) signaling pathway (AID 651741; active = well fitted activation curve with a large enough effect in the signal ratio; the % refers to the signal ratio; note: potency is the fitted concentration of half-maximal effect; for activation: % of control where 0% means no effect)
How it was run: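 Stably integrated ARE-beta-lactamase reporter HepG2 cells; 16 h compound incubation, 37 C; LiveBLAzer FRET substrate 2 h at room temperature; fluorescence intensity.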

[8] = qHTS assay for cell viability of HEK293 cells (AID 743288); settings: ATP luminescence (CellTiter-Glo), 18 h; max response: stronger effect = lower value; note: % is set by controls: 0 for no effect and ±100 for the full control effect; nearly all actives have a fitted effect of over 50% in size
How it was run: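 After 18 h compound exposure at 37 C, parental HEK293 cells (2,000/well) are lysed with CellTiter-Glo and luminescence is read following 30 min at room temperature.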

[9] = Cellular Toxicity (caspase-3) Jurkat (AID 655); settings: Jurkat caspase-3 activation, luminescence, DMSO = 0%, tamoxifen = 100%; at 92.2 µM (top of the series);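 note: cells exposed to compound for 16 h at 37 °C before reading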
How it was run: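 Jurkat cells (5000/well) in complete medium were treated with compounds for 16 hr at 37 °C, then Caspase-Glo 3/7 luminescence was read after 20 min at room temperature. Data normalized to DMSO (basal) and 100 uM tamoxifen (100%); AC50 from Hill fit.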

[10] = Cell Viability - LYMP1-003 - Assay at 24 hr (AID 963);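 note: plate controls were DMSO only for no effect and tetraoctylammonium bromide positive control for full effect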
How it was run: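 Cytotoxicity is scored as a concentration-dependent fall in ATP-linked luciferase signal in human lymphoblastoid LYMP1-003 cells treated 24 hr at 37 C in complete culture medium.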

[11] = biological target: Peroxisome proliferator-activated receptor delta (Homo sapiens) (UniProt Q03181); assay: qHTS assay for small molecule agonists of peroxisome proliferator-activated receptor delta signaling (AID 588534; calls by dose curve;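 note: 0% = DMSO basal wells and 100% = positive control agonist at 10 µM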)
How it was run: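 Agonist-mode qHTS; reporter cells, 5 hrs 37 C pre-incubation; compound titration, 18 hrs 37 C; CCF4 dye, 2 hrs RT; fluorescence read. EC50/efficacy via Hill fit.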

[12] = biological target: Retinoic acid receptor RXR-alpha (Homo sapiens) (UniProt P19793); assay: qHTS assay for small molecule agonists of retinoid X receptor alpha signaling (AID 588544; calls by dose curve; note: potency is the fitted concentration of half-maximal effect;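 for activation: 0% = DMSO basal wells and 100% = reference agonist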)
[13] = biological target: Nuclear receptor subfamily 1 group I member 2 (Rattus norvegicus) (UniProt Q9R1A7); assay: qHTS assay for small molecule activators of the rat pregnane X receptor (rPXR) signaling pathway (AID 651751; call rule not given here; note: 0% is about no effect); settings: rPXR reporter cells, luciferase (One-Glo), 24 h
[14] = qHTS assay for small molecule activators of the human pregnane X receptor (PXR) signaling pathway (AID 720659; call rule not given here; note: 0% is about no effect)
[15] = Cell Viability - LYMP2-010 (AID 981);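 note: cells exposed to compound for 24 hours at 37 °C; % is set by controls: 0 for no effect and ±100 for the full control effect; nearly all actives have a fitted effect of over 55% in size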
How it was run: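 Steps: seed 2500 LYMP2-010 cells per well; incubate 5 hr at 37 C; add compound; incubate 24 hr at 37 C; add CellTiter-Glo, wait 30 min at room temperature; read luminescence. Concentration-response fitted to Hill equation for AC50.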

[16] = biological target: Estrogen receptor (Homo sapiens) (UniProt P03372); assay: qHTS assay for small molecule agonists of estrogen receptor alpha signaling (AID 588514; calls by dose curve; note: nearly all actives have a fitted effect of over 70% in size; note: potency is the fitted concentration of half-maximal effect;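 for activation: 0% = vehicle only and 100% = reference agonist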)
How it was run: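 Efficacy is expressed against 20 nM 17-beta-estradiol (100%) and DMSO basal (0%); EC50 from Hill equation. Assay: beta-lactamase reporter in ER-alpha-UAS-bla HEK 293 cells, 18 h compound incubation, CCF4 detection.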

[17] = biological target: Bile acid receptor (Homo sapiens) (UniProt Q96RI1); assay: qHTS assay for small molecule antagonists of farnesoid X receptor signaling (AID 588526; calls by dose curve; note: % is set by controls: 0 for no effect and ±100 for the full control effect)
How it was run: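 Antagonist mode: titrated compounds tested against chenodeoxycholic acid stimulation (normalized to 50 uM CDCA and DMSO) in GeneBLAzer HEK293T cells for 16 h. Beta-lactamase read by CCF4 fluorescence; IC50 from Hill fits.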

[18] = qHTS assay for small molecule activators of the nuclear factor-kappa B (NF-kB) signaling pathway (AID 651749; active = well fitted activation curve with a large enough effect in the signal ratio; the % refers to the signal ratio; note: % of control where 0% means no effect); settings: NF-kB-bla ME-180 cells, beta-lactamase FRET ratio, 16 h; activation: stronger effect = higher value
How it was run: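 In this qHTS format, compounds acting as activators increase NF-kB-driven beta-lactamase in ME-180 cells, measured as disrupted FRET after 16 hr exposure at 37C and 5% CO2.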

[19] = MultiTox-Fluor Cytotoxicity Assay - LYMP1-001 - Dead Cells (AID 946);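 note: 0% = DMSO and 100% = tetraoctylammonium bromide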
How it was run: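 AC50 from Hill fit of concentration-response; data normalized to DMSO (basal) and 15 uM tetraoctylammonium bromide (100%). LYMP1-001 lymphoblastoid cells, 2500/well, 16 hr compound at 37 C; dead-cell protease fluorescence, Ex/Em 485/520.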

[20] = Cell Viability - LYMP2-014 (AID 983);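 note: cells exposed to compound for 24 h at 37 °C; plate controls were DMSO only for no effect and 92 µM tetraoctylammonium bromide for full effect; nearly all actives have a fitted effect of over 50% in size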
How it was run: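 Cells are plated at 2500/well and left 5 hr at 37 C. Compounds are added across a concentration range and incubated 24 hr at 37 C in complete medium. CellTiter-Glo is added, and luminescence is read after 30 min at room temperature.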

Vitamin D3 receptor (Homo sapiens), sequence (P11473 whole entry, looked up): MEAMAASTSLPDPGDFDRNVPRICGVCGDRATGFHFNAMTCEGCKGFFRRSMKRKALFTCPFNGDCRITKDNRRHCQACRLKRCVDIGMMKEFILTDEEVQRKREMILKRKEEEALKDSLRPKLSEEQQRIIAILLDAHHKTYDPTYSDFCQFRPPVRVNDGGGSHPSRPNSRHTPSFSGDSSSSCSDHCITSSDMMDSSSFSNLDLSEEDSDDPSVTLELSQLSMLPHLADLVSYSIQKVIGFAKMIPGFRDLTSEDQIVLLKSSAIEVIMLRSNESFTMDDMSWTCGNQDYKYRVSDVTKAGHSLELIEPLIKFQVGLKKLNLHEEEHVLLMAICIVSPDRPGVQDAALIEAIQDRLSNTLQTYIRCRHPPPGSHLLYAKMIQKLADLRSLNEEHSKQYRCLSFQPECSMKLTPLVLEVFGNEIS
Peroxisome proliferator-activated receptor delta (Homo sapiens), sequence (Q03181 whole entry, looked up): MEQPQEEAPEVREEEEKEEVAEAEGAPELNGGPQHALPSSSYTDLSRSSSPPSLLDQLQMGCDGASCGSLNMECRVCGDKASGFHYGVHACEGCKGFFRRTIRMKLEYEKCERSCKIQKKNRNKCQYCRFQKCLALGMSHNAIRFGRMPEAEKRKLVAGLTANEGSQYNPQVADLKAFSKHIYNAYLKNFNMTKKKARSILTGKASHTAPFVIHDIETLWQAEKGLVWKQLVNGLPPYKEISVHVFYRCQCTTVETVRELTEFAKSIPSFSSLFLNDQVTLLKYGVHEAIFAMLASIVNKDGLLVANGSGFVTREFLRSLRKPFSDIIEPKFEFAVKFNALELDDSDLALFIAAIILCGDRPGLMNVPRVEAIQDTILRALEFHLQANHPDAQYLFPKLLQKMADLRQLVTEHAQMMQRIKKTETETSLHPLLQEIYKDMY
Retinoic acid receptor RXR-alpha (Homo sapiens), sequence (P19793 whole entry, looked up): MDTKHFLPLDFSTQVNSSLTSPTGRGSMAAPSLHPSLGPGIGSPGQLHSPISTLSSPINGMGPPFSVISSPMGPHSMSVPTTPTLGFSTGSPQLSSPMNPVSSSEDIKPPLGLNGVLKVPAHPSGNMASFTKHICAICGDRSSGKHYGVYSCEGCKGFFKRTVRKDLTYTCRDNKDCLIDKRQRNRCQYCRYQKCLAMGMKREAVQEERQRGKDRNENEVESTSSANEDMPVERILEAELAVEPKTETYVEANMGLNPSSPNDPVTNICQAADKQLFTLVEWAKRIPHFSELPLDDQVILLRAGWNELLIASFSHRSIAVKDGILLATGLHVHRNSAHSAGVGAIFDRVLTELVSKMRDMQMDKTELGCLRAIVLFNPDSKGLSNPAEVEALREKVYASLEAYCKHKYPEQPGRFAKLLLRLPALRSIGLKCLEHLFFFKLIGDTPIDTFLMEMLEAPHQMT
Nuclear receptor subfamily 1 group I member 2 (Rattus norvegicus), sequence (Q9R1A7 whole entry, looked up): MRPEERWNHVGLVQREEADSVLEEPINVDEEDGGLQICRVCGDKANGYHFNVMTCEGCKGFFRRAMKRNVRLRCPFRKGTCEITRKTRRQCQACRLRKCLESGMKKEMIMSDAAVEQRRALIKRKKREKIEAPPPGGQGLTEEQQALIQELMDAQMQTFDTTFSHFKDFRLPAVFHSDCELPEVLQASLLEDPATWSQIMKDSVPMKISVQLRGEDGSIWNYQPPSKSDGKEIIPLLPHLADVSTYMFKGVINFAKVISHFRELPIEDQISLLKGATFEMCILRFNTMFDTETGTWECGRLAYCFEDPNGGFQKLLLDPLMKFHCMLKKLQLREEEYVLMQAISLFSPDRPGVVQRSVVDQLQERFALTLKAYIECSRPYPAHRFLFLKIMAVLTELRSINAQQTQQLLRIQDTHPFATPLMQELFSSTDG
Peroxisome proliferator-activated receptor gamma (Homo sapiens), sequence (P37231 whole entry, looked up): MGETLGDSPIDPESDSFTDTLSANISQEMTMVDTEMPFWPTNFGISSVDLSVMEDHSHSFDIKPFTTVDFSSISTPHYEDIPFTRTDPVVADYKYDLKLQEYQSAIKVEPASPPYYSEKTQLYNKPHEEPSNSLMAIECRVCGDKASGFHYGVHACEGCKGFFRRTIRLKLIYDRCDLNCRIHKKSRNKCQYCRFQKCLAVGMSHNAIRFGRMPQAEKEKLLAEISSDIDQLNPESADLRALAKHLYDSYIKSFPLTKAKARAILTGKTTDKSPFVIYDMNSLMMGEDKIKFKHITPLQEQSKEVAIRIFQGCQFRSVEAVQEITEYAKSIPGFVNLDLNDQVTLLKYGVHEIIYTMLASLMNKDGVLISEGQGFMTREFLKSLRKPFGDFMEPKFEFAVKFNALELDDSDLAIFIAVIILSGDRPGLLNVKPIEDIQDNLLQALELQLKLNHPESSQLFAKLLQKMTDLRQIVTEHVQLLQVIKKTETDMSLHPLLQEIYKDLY
Estrogen receptor (Homo sapiens), sequence (P03372 whole entry, looked up): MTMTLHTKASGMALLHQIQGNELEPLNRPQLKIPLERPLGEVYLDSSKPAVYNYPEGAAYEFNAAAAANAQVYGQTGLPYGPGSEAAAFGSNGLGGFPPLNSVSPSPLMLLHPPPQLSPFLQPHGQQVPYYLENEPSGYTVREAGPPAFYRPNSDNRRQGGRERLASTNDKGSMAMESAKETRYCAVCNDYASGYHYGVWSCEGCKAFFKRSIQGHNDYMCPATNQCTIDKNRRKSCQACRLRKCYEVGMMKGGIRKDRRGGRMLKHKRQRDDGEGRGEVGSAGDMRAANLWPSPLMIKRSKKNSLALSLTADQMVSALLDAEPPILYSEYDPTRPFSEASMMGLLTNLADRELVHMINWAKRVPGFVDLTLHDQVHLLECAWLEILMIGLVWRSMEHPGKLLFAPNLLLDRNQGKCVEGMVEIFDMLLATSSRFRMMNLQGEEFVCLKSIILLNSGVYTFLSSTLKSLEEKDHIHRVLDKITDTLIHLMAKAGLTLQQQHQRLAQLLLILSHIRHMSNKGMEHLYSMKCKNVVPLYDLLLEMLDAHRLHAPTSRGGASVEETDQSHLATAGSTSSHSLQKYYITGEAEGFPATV
Bile acid receptor (Homo sapiens), sequence (Q96RI1 whole entry, looked up): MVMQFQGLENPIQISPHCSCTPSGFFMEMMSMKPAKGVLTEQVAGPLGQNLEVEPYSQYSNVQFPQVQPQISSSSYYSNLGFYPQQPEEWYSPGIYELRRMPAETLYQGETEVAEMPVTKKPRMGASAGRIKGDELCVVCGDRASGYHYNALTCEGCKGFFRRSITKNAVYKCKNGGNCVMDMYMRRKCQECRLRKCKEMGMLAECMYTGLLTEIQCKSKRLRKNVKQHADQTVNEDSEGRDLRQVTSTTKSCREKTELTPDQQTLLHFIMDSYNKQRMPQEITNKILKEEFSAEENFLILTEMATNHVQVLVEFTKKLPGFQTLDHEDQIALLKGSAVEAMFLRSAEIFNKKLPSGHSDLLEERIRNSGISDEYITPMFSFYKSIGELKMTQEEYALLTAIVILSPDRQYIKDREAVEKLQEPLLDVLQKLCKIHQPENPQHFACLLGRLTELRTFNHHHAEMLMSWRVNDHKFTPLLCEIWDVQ

COC1=CC(=O)O[C@@H](/C=C/c2ccc3c(c2)OCO3)C1
inactive: outcome [1] | Potency [2] | Potency [4] | outcome [5] | outcome [6] | max response [8] -22%
27.2%: max response [3]
active: Potency [7] 6.68 µM

C[C@]12CC[C@H]3[C@@H](CCC4=CC(=O)CC[C@@]43C)[C@@H]1CC[C@@H]2O
inactive: caspase-3 activation [9] 4.38% | Potency [10] | outcome [11] | Potency [4] | outcome [6] | max response [13] 3.05% | outcome [14]
active: Potency [12] 12.6 µM

c1ccc(-c2ccccc2)cc1
inactive and 54.5 µM (active): Potency [7]
-1.97% and 13.4%: max response [3]
inactive: Potency [15] | Potency [16] | outcome [17] | outcome [11] | Potency [4] | activation [18] 0.41% and 0.224%

C=CCc1ccc(OC)c(OC)c1
inactive: outcome [11]

C=C(C)[C@H]1CC=C(C)C(=O)C1
inactive: outcome [11]

CCCCCCCCCCCC(=O)O
inactive: outcome [11]

c1ccc(OP(Oc2ccccc2)Oc2ccccc2)cc1
inactive: Potency [2] | Potency [10] | Potency [16] | Potency [4] | outcome [5] | outcome [6] | Potency [12] | activation [18] -3.6% and -0.416% | max response [13] 0.576% and -1.05% | outcome [14]

CCCCOCCOP(=O)(OCCOCCCC)OCCOCCCC
25%: max response [3]
inactive: Potency [19] | Potency [20] | Potency [16] | Potency [4] | outcome [5] | outcome [6] | Potency [12] | activation [18] -1.15% and -0.483%

Brc1ccc(Oc2cc(Br)c(Br)cc2Br)c(Br)c1
inactive: caspase-3 activation [9] 17.5% | Potency [19] | Potency [2] | Potency [10] | Potency [15] | Potency [20] | Potency [16] | outcome [11] | outcome [5] | outcome [6] | activation [18] 0.934% and 2.14% and 2.73%
18.7% and 4.79%: max response [3]

COc1ccc(N)cc1
inactive: caspase-3 activation [9] 2.07% and 0.631% | Potency [10] | Potency [15] | outcome [11] | max response [8] 2.27% and -1.78% | outcome [14]
35%: max response [3]

CC(=O)[O-].CC(=O)[O-].O.O.O.[Pb+2]
inactive: outcome [1] | Potency [2] | Potency [10] | Potency [15]
active: Potency [7] 33.5 µM and 37.6 µM

CC(Cl)Cl
inactive: outcome [1] | Potency [10] | Potency [15] | Potency [20] | Potency [16] | outcome [17] | outcome [5] | outcome [6] | Potency [12] | Potency [7] | activation [18] 3.47% | max response [8] -4.5% | max response [13] -1.43% | outcome [14]
2.53%: max response [3]

CN=C=S
inactive: outcome [1] | Potency [10] | Potency [20] | outcome [17] | outcome [11] | Potency [4] | outcome [5] | outcome [6] | Potency [12] | Potency [7] | activation [18] 0.411% and -0.263% | max response [8] -4.04% and -6.57% | max response [13] 1.38% and 4.99% | outcome [14]
11.4%: max response [3]
active: Potency [16] 20 µM

OCC(Br)CBr (stereo not drawn)
7.4%: max response [3]
inactive: outcome [1] | Potency [19] | Potency [10] | Potency [20] | Potency [16] | outcome [17] | outcome [11] | Potency [4] | outcome [5] | outcome [6] | Potency [12] | Potency [7] | max response [8] 6.86% | outcome [14]

CC(C)(OO)c1ccccc1
-33%: max response [3]
inactive: caspase-3 activation [9] -2.32% | outcome [1] | Potency [10] | Potency [20] | outcome [17] | Potency [4] | outcome [5] | outcome [6] | Potency [7] | activation [18] -2.1% and -0.395% | max response [13] 7.13% and -0.342% | outcome [14]

CC(C)(C)OO
inactive: outcome [1] | Potency [19] | Potency [2] | Potency [10] | Potency [15] | Potency [20] | outcome [11] | Potency [4] | outcome [5] | outcome [6] | Potency [7] | activation [18] -0.974% and 0.475% | max response [13] 1.05% and -0.992% | outcome [14]
26.2% and -4.41%: max response [3]

Cc1cccc(C#N)c1
inactive: caspase-3 activation [9] 0.831% | outcome [1] | Potency [2] | Potency [10] | Potency [15] | Potency [20] | Potency [16] | outcome [17] | outcome [11] | outcome [5] | outcome [6] | Potency [12] | activation [18] 0.885% | max response [8] 0.442% | max response [13] -0.906% | outcome [14]
57%: max response [3]

O=C=NC1CCCCC1
inactive: caspase-3 activation [9] -0.599% and -1.26% | Potency [10] | Potency [15] | Potency [16] | outcome [17] | Potency [4] | outcome [5] | outcome [6] | Potency [7] | max response [8] -2.8% and 0.863% | outcome [14]

C=CC(C)=O
inactive: caspase-3 activation [9] -0.622% | outcome [1] | Potency [19] | Potency [2] | Potency [10] | Potency [15] | Potency [16] | outcome [17] | Potency [12] | Potency [7] | activation [18] 0.254% | max response [8] 0.318% | max response [13] 1.84% | outcome [14]
6.99%: max response [3]

CCOP(=S)(OCC)Oc1ccc([N+](=O)[O-])cc1
12.5% and -2.14%: max response [3]
inactive: caspase-3 activation [9] -2.23% and 0.755% | outcome [1] | Potency [19] | Potency [20] | outcome [11] | Potency [4] | Potency [12] | Potency [7] | activation [18] -1.46% and -0.889% and 0.819% | max response [8] 0.0323% and -20.7% and -1.59%
